“And” between values parts separate entries of the source, which are not always exact repeats. Equal values may be shown once. About 2,000 (36%) of roughly 5,500 compounds were called active. Inconclusive results (about 18%) are left out. Rule as the data show it: active = normalized growth mostly below about 0.91 (no sharp cut-off); inconclusive = no clear call, values can overlap the other calls; inactive = mostly above about 0.92. Some of the results follow.
Assay: chemical genetic growth profiling, strain panel (AID 1159580);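 also: tested at 20 µM; growth read once vehicle control cultures reached saturation at 30 °C; 1 = growth at the plate median or of vehicle wells; lower values mean less growth of the strain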
Conditions: S. cerevisiae deletion strains, growth OD

Measured: normalized growth

C[C@]12C=CC(=O)C=C1CCC1C2C(=O)C[C@@]2(C)C1CC[C@]2(O)C(=O)CO (stereo not given in full)
inactive: locus YAL013W, strain DEP1, stronger effect = lower value 0.992 | locus YAL021C, strain ccr4, stronger effect = lower value 1.03 | locus YAL026C, strain drs2, stronger effect = lower value 1.02 | locus YAL030W, strain snc1, stronger effect = lower value 0.997 | locus YBL061C, strain skt5, stronger effect = lower value 0.992 | locus YBR009C, strain hhf1, stronger effect = lower value 1.01 | locus YBR021W, strain FUR4, stronger effect = lower value 0.985 | locus YBR023C, strain chs3, stronger effect = lower value 1.01 | locus YBR171W, strain sec66, stronger effect = lower value 0.979 | locus YBR229C, strain ROT2, stronger effect = lower value 0.954 | locus YBR231C, strain swc5, stronger effect = lower value 1.01 | locus YBR279W, strain paf1, stronger effect = lower value 1 | locus YCL011C, strain gbp2, stronger effect = lower value 1 | locus YCL016C, strain dcc1, stronger effect = lower value 1.01 | locus YCL029C, strain bik1, stronger effect = lower value 0.978 | locus YCL061C, strain MRC1, stronger effect = lower value 1 | locus YCL069W, strain vba3, stronger effect = lower value 0.996 | locus YCR088W, strain abp1, stronger effect = lower value 0.989 | locus YDL005C, strain med2, stronger effect = lower value 0.981 | locus YDL035C, strain GPR1, stronger effect = lower value 0.981 | locus YDL040C, strain nat1, stronger effect = lower value 0.995 | locus YDL074C, strain BRE1, stronger effect = lower value 0.965 | locus YDL101C, strain DUN1, stronger effect = lower value 0.985 | locus YDL134C, strain PPH21, stronger effect = lower value 0.992 | locus YDL185W, strain tfp1, stronger effect = lower value 0.983 | locus YDL192W, strain arf1, stronger effect = lower value 0.997 | locus YDR001C, strain nth1, stronger effect = lower value 1 | locus YDR069C, strain doa4, stronger effect = lower value 0.98 | locus YDR101C, strain arx1, stronger effect = lower value 0.991 | locus YDR137W, strain rgp1, stronger effect = lower value 1.01 | locus YDR150W, strain NUM1, stronger effect = lower value 0.987 | locus YDR159W, strain sac3, stronger effect = lower value 1.01 | locus YDR162C, strain NBP2, stronger effect = lower value 0.992 | locus YDR195W, strain ref2 0.916 | locus YDR297W, strain sur2, stronger effect = lower value 0.989 | locus YDR318W, strain mcm21, stronger effect = lower value 0.996 | locus YDR334W, strain swr1, stronger effect = lower value 0.999 | locus YDR335W, strain msn5, stronger effect = lower value 0.997 | locus YDR388W, stronger effect = lower value 0.986 | locus YDR392W, strain spt3, stronger effect = lower value 1.05 | locus YDR502C, strain sam2, stronger effect = lower value 0.989 | locus YEL003W, strain gim4, stronger effect = lower value 1 | locus YEL037C, strain rad23, stronger effect = lower value 0.996 | locus YEL061C, strain CIN8 (second series), stronger effect = lower value 0.997 | locus YEL061C, strain CIN8, stronger effect = lower value 0.985 | locus YER015W, strain faa2, stronger effect = lower value 0.996 | locus YER016W, strain bim1, stronger effect = lower value 1.01 | locus YER110C, stronger effect = lower value 0.966 | locus YER111C, strain swi4, stronger effect = lower value 0.981 | locus YER155C, strain BEM2 (second series), stronger effect = lower value 0.973 | locus YER155C, strain BEM2, stronger effect = lower value 1 | locus YER167W, strain BCK2, stronger effect = lower value 0.991 | locus YFR010W, strain ubp6, stronger effect = lower value 0.984 | locus YGL078C, strain dbp3, stronger effect = lower value 0.984 | locus YGL086W, strain mad1, stronger effect = lower value 0.995 | locus YGL167C, strain pmr1, stronger effect = lower value 0.991 | locus YGL173C, strain kem1, stronger effect = lower value 0.994 | locus YGL227W, strain vid30, stronger effect = lower value 0.999 | locus YGL240W, strain doc1, stronger effect = lower value 0.978 | locus YGL248W, strain PDE1, stronger effect = lower value 0.978 | locus YGL253W, strain hxk2, stronger effect = lower value 0.992 | locus YGR078C, strain PAC10, stronger effect = lower value 0.988 | locus YGR135W, strain pre9, stronger effect = lower value 0.997 | locus YGR252W, strain gcn5, stronger effect = lower value 0.95 | locus YHR013C, strain ard1, stronger effect = lower value 0.999 | locus YHR027C, strain rpn1, stronger effect = lower value 1 | locus YHR030C, strain SLT2, stronger effect = lower value 0.997 and 1.02 | locus YHR079C, strain IRE1 (second series), stronger effect = lower value 0.998 | locus YHR079C, strain IRE1, stronger effect = lower value 1.05 | locus YHR094C, strain hxt1, stronger effect = lower value 0.988 | locus YHR129C, strain ARP1, stronger effect = lower value 0.963 | locus YHR142W, strain chs7, stronger effect = lower value 0.972 | locus YHR200W, strain rpn10, stronger effect = lower value 0.986 | locus YIL066C, strain RNR3, stronger effect = lower value 0.98 | locus YIL073C, strain SPO22, stronger effect = lower value 1.01 | locus YIL125W, strain kgd1, stronger effect = lower value 0.993 | locus YIR030C, strain dcg1, stronger effect = lower value 0.987 | locus YJL092W, strain hpr5, stronger effect = lower value 1 | locus YJL095W, strain BCK1 (second series), stronger effect = lower value 1.01 | locus YJL095W, strain BCK1, stronger effect = lower value 0.982 and 1.03 | locus YJL115W, strain asf1, stronger effect = lower value 0.988 | locus YJL129C, strain trk1, stronger effect = lower value 0.978 | locus YJL134W, strain LCB3, stronger effect = lower value 0.995 | locus YJL154C, strain vps35, stronger effect = lower value 1 | locus YJL164C, strain tpk1, stronger effect = lower value 1.02 | locus YJL166W, strain qcr8, stronger effect = lower value 0.976 | locus YJL168C, strain set2, stronger effect = lower value 0.992 | locus YJL187C, strain SWE1 (second series), stronger effect = lower value 0.984 | locus YJR043C, strain POL32, stronger effect = lower value 1 | locus YJR066W, strain TOR1, stronger effect = lower value 0.976
